This is an account of results in PubChem BioAssay (NCI).

Compounds without any hit were thinned out: in the full panel of roughly 83,000, 20% have a hit.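 Growth was measured after 48 h exposure to one concentration of compound in 96-well plates. Values under 10 count as active.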 Unmarked numbers belong to inactive results. Activity calls are given as the source filed them.

Among the test systems are HCT-15 colon; HT29 colon; SNB-75 CNS; SNB-19 CNS; U251 CNS; PC-3 prostate; SK-MEL-5 melanoma; UACC-62 melanoma; LOX IMVI melanoma; SK-MEL-28 melanoma; SK-MEL-2 melanoma; EKVX NSCLC; SN12C renal; UO-31 renal; TK-10 renal; ACHN renal; CAKI-1 renal; A498 renal; CCRF-CEM leukemia; MOLT-4 leukemia.
What all share (experiment): NCI-60 one-dose screen, 48 h (100 = growth as untreated, 0 = no growth, -100 = all killed)
Details in all cases: 10 µM unless noted

On to `COc1ccc(-c2nc(/C=C3\SC(=NCc4ccccc4)NC3=O)c3ccccn23)cc1`, for which the growth with HCT-15 colon is 0.0387% (active); in the assay with HT29 colon it was -70.4% (active); in the assay with SNB-75 CNS, -46.8% (active); in the assay with SNB-19 CNS, 16%; in the assay on U251 CNS, -43.6% (active); in the assay on PC-3 prostate, 13.7%. The growth with SK-MEL-5 melanoma is -78.4% (active); with UACC-62 melanoma it was -49.7% (active); with LOX IMVI melanoma, -76.4% (active); with SK-MEL-28 melanoma, -43.9% (active); with SK-MEL-2 melanoma, -31.6% (active); in the assay on EKVX NSCLC it was 58%. Also, the growth was -19.7% (active) in the assay on SN12C renal; -47.2% (active) in the assay on UO-31 renal; -52.4% (active) in the assay with TK-10 renal; -28.3% (active) in the assay with ACHN renal; 3.18% (active) in the assay on CAKI-1 renal; -7.6% (active) in the assay on A498 renal. In addition, the growth in the assay on CCRF-CEM leukemia is 16.2%; in the assay with MOLT-4 leukemia, 11.1%.

Regarding `COc1cc(CNS(=O)(=O)c2ccc(C)cc2)ccc1OCc1cn(-c2ccc(F)cc2)nn1`, the growth with HCT-15 colon is 92.5%; in the assay with HT29 colon it was 85.1%; in the assay on SNB-75 CNS, 81%; in the assay on SNB-19 CNS it was 102%; in the assay with U251 CNS, 97.3%; in the assay with PC-3 prostate it was 83.6%. In addition, the growth in the assay on SK-MEL-5 melanoma is 56.7%; with UACC-62 melanoma, 71.8%; in the assay on LOX IMVI melanoma, 102%; with SK-MEL-28 melanoma it was 87.9%; in the assay on SK-MEL-2 melanoma, 104%; with EKVX NSCLC, 80.3%. Also, the growth in the assay on SN12C renal is 92.2%; in the assay with UO-31 renal it was 63.9%; in the assay on TK-10 renal it was 116%; in the assay on ACHN renal, 93.2%; in the assay with CAKI-1 renal, 89.6%; in the assay with A498 renal, 54.1%. The growth with CCRF-CEM leukemia is 79.9%; in the assay with MOLT-4 leukemia, 78.2%.

As to `O=C(CCCCC1CCSS1)Nc1ncnc2n[nH]c(-c3ccc(Oc4ccccc4)cc3)c12` (stereo not given), the growth with HCT-15 colon was 95.8%; in the assay on HT29 colon, 88.3%; in the assay with SNB-75 CNS it was 135%; with SNB-19 CNS, 114%; in the assay on U251 CNS it was 106%; in the assay with PC-3 prostate, 90.2%. Moreover, the growth with SK-MEL-5 melanoma was 87.9%; with UACC-62 melanoma, 70.4%; in the assay with LOX IMVI melanoma, 5.87% (active); with SK-MEL-28 melanoma, 47%; with SK-MEL-2 melanoma, 43.6%; in the assay with EKVX NSCLC, 80.5%. Besides, the growth with SN12C renal is 106%; in the assay on UO-31 renal, 73.2%; in the assay with TK-10 renal it was 109%; in the assay with ACHN renal, 88.3%; in the assay on CAKI-1 renal it was 97.1%; in the assay on A498 renal, 123%. In addition, the values for the growth in the assay with CCRF-CEM leukemia and with MOLT-4 leukemia were 13.7% and -31.3% (active), respectively.

On to `N#Cc1c(-c2ccccc2)cc(-c2ccccc2)n(CCCCCC(=O)Nc2ccccc2N)c1=O`, for which the growth in the assay on HCT-15 colon was 51.7%; with HT29 colon, 43.7%; in the assay on SNB-75 CNS, 32.2%; in the assay on SNB-19 CNS it was 68.2%; in the assay on U251 CNS, 61.2%; in the assay with PC-3 prostate, 43.7%. The growth in the assay on SK-MEL-5 melanoma is 21.2%; in the assay on UACC-62 melanoma, 65.5%; with LOX IMVI melanoma, 26.2%; in the assay on SK-MEL-28 melanoma, 80.5%; in the assay on SK-MEL-2 melanoma, 89.7%; in the assay with EKVX NSCLC it was 50.8%. Besides, the growth in the assay on SN12C renal is 59%; with UO-31 renal, 34.4%; in the assay on TK-10 renal it was 72.8%; in the assay on ACHN renal, 73.7%; in the assay with CAKI-1 renal, 29.7%; with A498 renal it was 96.7%. Moreover, the figures for the growth with CCRF-CEM leukemia and with MOLT-4 leukemia were 6.3% (active) and 9.12% (active), respectively.

As for `c1ccc(C2=NN[C@H](c3cn(-c4ccccc4)nc3-c3ccccc3)C2)cc1`, the growth was 86.5% with HCT-15 colon; 65.2% in the assay on HT29 colon; -32.7% (active) with SNB-75 CNS; 55% in the assay with SNB-19 CNS; 7.2% (active) with U251 CNS; 43.5% in the assay with PC-3 prostate. Also, the growth is 64% with SK-MEL-5 melanoma; 90.3% in the assay on UACC-62 melanoma; 24.4% with LOX IMVI melanoma; 50.2% in the assay with SK-MEL-28 melanoma; 54.8% in the assay with SK-MEL-2 melanoma; 41.4% in the assay on EKVX NSCLC. Moreover, the growth in the assay on SN12C renal was 46.6%; with UO-31 renal, 9.32% (active); with TK-10 renal, 17.9%; with ACHN renal, -4.87% (active); in the assay on CAKI-1 renal it was 4.95% (active); with A498 renal, 54.5%. Moreover, the growth in the assay with CCRF-CEM leukemia was 89.3%; with MOLT-4 leukemia it was 80.5%.

As to `CCN(CC)CCSc1nc(-c2ccccc2)c(C#N)c(=O)[nH]1`, the growth in the assay with HCT-15 colon is 117%; in the assay with HT29 colon, 142%; in the assay with SNB-75 CNS, 129%; with SNB-19 CNS it was 101%; in the assay on U251 CNS, 105%; in the assay with PC-3 prostate, 116%. Moreover, the growth was 85.1% in the assay on SK-MEL-5 melanoma; 108% with UACC-62 melanoma; 99.9% in the assay on LOX IMVI melanoma; 110% with SK-MEL-28 melanoma; 97% with SK-MEL-2 melanoma; 91.8% in the assay with EKVX NSCLC. The growth in the assay on SN12C renal was 116%; with UO-31 renal it was 110%; in the assay with TK-10 renal, 128%; in the assay with ACHN renal, 112%; with CAKI-1 renal, 99.8%; in the assay on A498 renal, 208%. Further, the growth with CCRF-CEM leukemia is 150%; in the assay with MOLT-4 leukemia, 105%.

For `Cc1ccccc1NC(=O)c1sc2nc(C)c(C(=O)/C=C/c3ccccc3)cc2c1N`, the growth was -1.44% (active) with HCT-15 colon; -5.48% (active) in the assay on HT29 colon; -7.36% (active) in the assay on SNB-75 CNS; 2.8% (active) with SNB-19 CNS; -35% (active) with U251 CNS; 29% in the assay on PC-3 prostate. The growth was 17.7% in the assay with SK-MEL-5 melanoma; 7.17% (active) in the assay on UACC-62 melanoma; -85.9% (active) in the assay on LOX IMVI melanoma; 42% in the assay with SK-MEL-28 melanoma; 34.8% in the assay on SK-MEL-2 melanoma; 59.6% in the assay on EKVX NSCLC. Besides, the growth was 3.45% (active) in the assay on SN12C renal; 19.7% in the assay with UO-31 renal; 11.7% in the assay on TK-10 renal; 33.3% with ACHN renal; 25.5% with CAKI-1 renal; 29.3% with A498 renal. In addition, the growth with CCRF-CEM leukemia was 8.43% (active); in the assay on MOLT-4 leukemia it was 17.4%.

In the case of `CCCCN1C(=O)/C(=c2\sc3n(c2=O)C2C(NN=3)N(CC)C(=O)N2CC)c2ccccc21` (stereo not given), the growth in the assay with HCT-15 colon is 8.29% (active); in the assay with HT29 colon, 0.704% (active); with SNB-75 CNS, -17.6% (active); in the assay with SNB-19 CNS, 25%; in the assay with U251 CNS, 5.8% (active); with PC-3 prostate, 20.7%. Besides, the growth in the assay with SK-MEL-5 melanoma was 29.2%; with UACC-62 melanoma, 18.9%; in the assay with LOX IMVI melanoma it was 20.1%; in the assay on SK-MEL-28 melanoma, 48.1%; with SK-MEL-2 melanoma, 21.9%; in the assay on EKVX NSCLC, 52.1%. Besides, the growth in the assay on SN12C renal is 19.3%; with UO-31 renal, 18.4%; in the assay on TK-10 renal it was 55.9%; in the assay on ACHN renal, 23.9%; with CAKI-1 renal, 18.1%; with A498 renal it was -2.15% (active). The results for the growth with CCRF-CEM leukemia and in the assay with MOLT-4 leukemia were 7.34% (active) and 11.1%, respectively.
